High-throughput results from PubChem.
697 NFkB inh: lowers PMA/ionomycin-induced NF-kB signal in 697 B cells | 697 B-cell NF-kB luciferase reporter, 16 h | inhibition, % at 4 µM | 0.33% of 330,000 active | AID 435022; in the data active = inhibition above about 35%
esBAF inh: SWI/SNF esBAF complex inhibition | mouse ES cells, Bmi1-luciferase knock-in reporter, 24 h; 100% = twice the neutral-well signal | reporter increase, % at 12.5 µM | 2% of 350,000 active; in the data active = activation above about 40%;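 also: 0% = median of the plate's neutral control wells and 100% = double that signal; a rise in the Bmi1 reporter signal indicates esBAF inhibition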
Jurkat NFkB inh: lowers PMA/ionomycin-induced NF-kB signal in Jurkat cells. PMA/ionomycin-induced NF-kB luciferase reporter, luminescence. AID 435003. inhibition, % at 4 µM. 0.53% of 330,000 active; in the data active = inhibition above about 50%
SMARCA2 act: increases SMARCA2 function in MMTV reporter cells; 1% of 370,000 active; MG213 cells, MMTV-luciferase reporter, dexamethasone, overnight; activation, % at 9.1 µM; in the data active = activation above about 7.8%;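 also: 0% = vehicle wells and 100% = reference activator wells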
Gli-Sufu block: blocks Gli-Sufu signaling in a luciferase reporter; Sufu-KO-LIGHT fibroblasts, Gli luciferase reporter luminescence; inhibition, % at 5 µM; 0.74% of 340,000 active;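 active = inhibition above about 55%, limit read from the data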;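 also: 0% = DMSO-treated cells and 100% = wells with medium but no cells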
SMARCA2 conf: SMARCA2 activation, confirmation screen; shares compounds with SMARCA2 act; AID 652260; MG213 cells, MMTV-luciferase with dexamethasone, luminescence, overnight; MG213 cells expressing E1A, Rb sequestered; DMSO wells 0%, reference activator 100%; 30% of 3,500 active; activation, % at 9.1 µM;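 active = activation above its plate's cutoff, the mean activation of tested wells plus 3 SD, cut at about 7.9% in these data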
VP16 Luc act: GAL4-VP16 reporter activation counter-screen; shares compounds with SMARCA2 act; HEK293 GAL4-VP16 pG5luc reporter, luciferase luminescence; scaled: DMSO wells 0%, SAHA wells 100%; activation, % at 9.1 µM; 41% of 3,500 active; AID 686939;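 active = activation above the solvent-only control well mean plus 3 SD, averaged across control plates, cut at about 5.2% in these data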
Starred values were filed as active, the others as inactive; · = no result shown. Rows were chosen to be rich in hits. Some 3.3% of all compounds tested hit in one or more screens of this group.

SMILES	697 NFkB inh	esBAF inh	Jurkat NFkB inh	SMARCA2 act	Gli-Sufu block	SMARCA2 conf	VP16 Luc act
CC(C)NC(=O)N1[C@@H]2c3ccc(-c4cccc(C(=O)N(C)C)c4)c(=O)n3C[C@H]1[C@H](CO)[C@H]2C(=O)O	·	-2	·	·	·	·	·
CS(=O)(=O)c1ccc(C2=C(CNC(=O)c3cccnc3)[C@H]3CC[C@@H](C2)N3Cc2ccccc2)cc1	·	-1	·	13*	·	-3	0
COC1C(O)C(C)OC(OC2CCC3(C)C(CCC4C3C(O)CC3(C)C(C5=CC(=O)OC5)CCC43O)C2)C1O (stereo not drawn)	·	·	·	-11	12	·	·
CN1CCN(c2ccc3c(c2)S(=O)(=O)c2ccccc2C3=O)CC1	-50	-2	-105	8.6*	-42	8.2*	8.8*
COC(=O)[C@@H]1[C@@H](CO)[C@@H]2Cn3c(ccc(-c4cccnc4)c3=O)[C@H]1N2S(=O)(=O)c1ccccc1C	·	1	·	·	·	·	·
C=C1C(C)C2C(Cc3ccccc3)NC(=O)C23C(OC(C)=O)C=CC(C)(O)CC(C)CC=CC3C1O (stereo not drawn)	·	·	·	14*	30	14*	5
O=C(O)[C@H]1[C@H](CO)[C@H]2Cn3c(ccc(-c4ccncc4)c3=O)[C@@H]1N2C(=O)C1CCCCC1	·	-3	·	·	·	·	·
